Data taken from PubChem BioAssay (NCATS).
Several values for one entry are separate records, joined by “and”; a condition that tells them apart may be missing. Equal entries are not always repeated. Inconclusive results are not listed. Activity calls are given as the source filed them. Unless noted, calls follow the shape of the dose curve; as a rule, active = well fitted inhibition curve with a large enough effect; inconclusive = small, poorly fitted or top-dose-only effect; inactive = flat fitted curve, though single readings scatter.

What was measured:
[1] = qHTS drug screen for cell cycle checkpoint inhibitors in PARPi-resistant BRCA-mutant ovarian cancer cell lines. (AID 1963452; calls by dose curve); details: PEO1/OlaR viability, CellTiter-Glo luminescence, 96 h, stronger effect = lower value
Procedure, shortened: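 PEO1, PEO4 and PEO1/OlaR ovarian cancer cells, 600 per well, exposed 96 h at 37C to a dilution series. Viability read by CellTiter-Glo luminescence, normalized to DMSO and empty wells; activity summarized as Z-AUC.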

[2] = qHTS profiling for inhibitors of Plasmodium falciparum proliferation (AID 504749); also: nearly all actives have a fitted effect of over 60% in size; also: potency is read from the fitted curve at half-maximal effect;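 as to activity, negative = inhibition: 0% = DMSO vehicle and full inhibition = artemisinin control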; details: P. falciparum in erythrocytes, SYBR Green DNA, 72 h
Procedure, shortened: (§1)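 Readout was DNA-dye fluorescence from lysed cultures, ex 485/em 535 nm. Parasitized red cells had grown 72 h with compound; data scaled between 0.29 uM artemisinin and DMSO wells and corrected using vehicle-only plates.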

3D7 = assay: as above; details: P. falciparum in erythrocytes, SYBR Green DNA, 72 h; series mostly up to 28.7 µM
Procedure, shortened: as §1

7G8 = assay: as above; details: P. falciparum in erythrocytes, SYBR Green DNA, 72 h; series mostly up to 28.7 µM
Procedure, shortened: as §1

AS120 = assay: as above; details: P. falciparum in erythrocytes, SYBR Green DNA, 72 h; series mostly up to 28.7 µM
Procedure, shortened: as §1

ATS95 = assay: as above; details: P. falciparum in erythrocytes, SYBR Green DNA, 72 h; series mostly up to 28.7 µM
Procedure, shortened: as §1

C2A = assay: as above; details: P. falciparum in erythrocytes, SYBR Green DNA, 72 h; series mostly up to 28.7 µM
Procedure, shortened: as §1

CP185 = assay: as above; details: P. falciparum in erythrocytes, SYBR Green DNA, 72 h; series mostly up to 28.7 µM
Procedure, shortened: as §1

CP191 = assay: as above; details: P. falciparum in erythrocytes, SYBR Green DNA, 72 h; series mostly up to 28.7 µM
Procedure, shortened: as §1

CP192 = assay: as above; details: P. falciparum in erythrocytes, SYBR Green DNA, 72 h; series mostly up to 28.7 µM
Procedure, shortened: as §1

CP203 = assay: as above; details: P. falciparum in erythrocytes, SYBR Green DNA, 72 h; series mostly up to 28.7 µM
Procedure, shortened: as §1

CP211 = assay: as above; details: P. falciparum in erythrocytes, SYBR Green DNA, 72 h; series mostly up to 28.7 µM
Procedure, shortened: as §1

CP237 = assay: as above; details: P. falciparum in erythrocytes, SYBR Green DNA, 72 h; series mostly up to 28.7 µM
Procedure, shortened: as §1

AA1029 = assay: as above; details: P. falciparum in erythrocytes, SYBR Green DNA, 72 h; series mostly up to 28.7 µM
Procedure, shortened: as §1

ATS189 = assay: as above; details: P. falciparum in erythrocytes, SYBR Green DNA, 72 h; series mostly up to 28.7 µM
Procedure, shortened: as §1

CP194 = assay: as above; details: P. falciparum in erythrocytes, SYBR Green DNA, 72 h; series mostly up to 28.7 µM
Procedure, shortened: as §1

CP201 = assay: as above; details: P. falciparum in erythrocytes, SYBR Green DNA, 72 h; series mostly up to 28.7 µM
Procedure, shortened: as §1

CP215 = assay: as above; details: P. falciparum in erythrocytes, SYBR Green DNA, 72 h; series mostly up to 28.7 µM
Procedure, shortened: as §1

CP217 = assay: as above; details: P. falciparum in erythrocytes, SYBR Green DNA, 72 h; series mostly up to 28.7 µM
Procedure, shortened: as §1

[3] = measured here: PEO1 parental Z-AUC
[4] = at 12.8 µM (top of the series), parasite line A
[5] = at 12.8 µM (top of the series), parasite line B
[6] = at 28.7 µM (top of the series), parasite line B
[7] = at 28.7 µM (top of the series), parasite line A

CCCCOc1ccc(CC(=O)NO)cc1
-0.714: Z-AUC [1, 3]
inactive: Z-AUC [1] -0.866
-0.748: Z-AUC ([1]; measured here: PEO4 Z-AUC)
active: Potency ([2]; parasite line A) 1.12 µM | Potency (3D7) 0.562 µM | Potency (7G8) 1.78 µM | Potency (AS120) 3.55 µM | Potency (ATS95) 3.55 µM | Potency (C2A) 1.58 µM | Potency (CP185) 3.98 µM | Potency (CP191) 2.24 µM | Potency (CP192) 4.05 µM | Potency (CP203) 3.61 µM | Potency (CP211) 2.56 µM | Potency (CP237) 4.47 µM

NC(N)=NC(N)=NCCc1ccccc1
inactive: Z-AUC [1] 1.13 | activity, negative = inhibition [2, 4] -25.4% | activity, negative = inhibition [2, 5] -8.82% | activity, negative = inhibition [2, 6] -17% | Potency (3D7) | Potency (7G8) | Potency (AA1029) | Potency (AS120) | Potency (ATS189) | Potency (ATS95) | Potency (C2A) | Potency (CP185) | Potency (CP191) | Potency (CP192) | Potency (CP194) | Potency (CP201) | Potency (CP203) | Potency (CP211) | Potency (CP215) | Potency (CP217) | Potency (CP237)
0.483: Z-AUC ([1]; measured here: PEO4 Z-AUC)
0.288: Z-AUC [1, 3]

CC1=CC(=O)c2ccccc2C1=O
0.394: Z-AUC [1, 3]
inactive: Z-AUC [1] 0.899 | activity, negative = inhibition [2, 7] -6.5% | activity, negative = inhibition [2, 6] -23% | Potency (AA1029) | Potency (AS120) | Potency (ATS189) | Potency (ATS95) | Potency (CP185) | Potency (CP191) | Potency (CP192) | Potency (CP194) | Potency (CP201) | Potency (CP203) | Potency (CP211) | Potency (CP215) | Potency (CP217)
0.252: Z-AUC ([1]; measured here: PEO4 Z-AUC)
active: Potency (3D7) 7.08 µM | Potency (7G8) 10 µM

CC(C)NCC(O)c1ccc(NS(C)(=O)=O)cc1 (configuration not stated)
1.13: Z-AUC [1, 3]
0.42: Z-AUC ([1]; measured here: PEO4 Z-AUC)
inactive: Z-AUC [1] -0.911 | activity, negative = inhibition [2, 7] -2.6% and 1.55% | activity, negative = inhibition [2, 6] 9.61% and 12.6% | Potency (3D7) | Potency (7G8) | Potency (AA1029) | Potency (AS120) | Potency (ATS189) | Potency (ATS95) | Potency (C2A) | Potency (CP185) | Potency (CP191) | Potency (CP192) | Potency (CP194) | Potency (CP201) | Potency (CP203) | Potency (CP211) | Potency (CP215) | Potency (CP217) | Potency (CP237)

CC(C)(Sc1cc(C(C)(C)C)c(O)c(C(C)(C)C)c1)Sc1cc(C(C)(C)C)c(O)c(C(C)(C)C)c1
active: Potency (3D7) 3.55 µM
inactive: Z-AUC [1] 0.926 | activity, negative = inhibition [2, 4] 6.04% | activity, negative = inhibition [2, 5] 8.09% | Potency (AA1029) | Potency (AS120) | Potency (ATS189) | Potency (ATS95) | Potency (C2A) | Potency (CP185) | Potency (CP191) | Potency (CP192) | Potency (CP194) | Potency (CP201) | Potency (CP203) | Potency (CP211) | Potency (CP215) | Potency (CP217)
1.09: Z-AUC ([1]; measured here: PEO4 Z-AUC)
1.36: Z-AUC [1, 3]

CC(C)OC(=O)C(C(=O)OC(C)C)=C1SC=CS1
inactive: Z-AUC [1] 1.21 | activity, negative = inhibition [2, 7] 2.72% | activity, negative = inhibition [2, 6] 16.3% | Potency (3D7) | Potency (7G8) | Potency (AA1029) | Potency (AS120) | Potency (ATS189) | Potency (ATS95) | Potency (C2A) | Potency (CP185) | Potency (CP191) | Potency (CP192) | Potency (CP194) | Potency (CP201) | Potency (CP203) | Potency (CP211) | Potency (CP215) | Potency (CP217) | Potency (CP237)
0.837: Z-AUC [1, 3]
1.06: Z-AUC ([1]; measured here: PEO4 Z-AUC)
